In PubChem BioAssay (NCI) one finds growth data, which are given here for 38 molecules.

Compounds without any hit were thinned out: in the full panel of roughly 83,000, 20% have a hit.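 Assay: single dose, 48 h. Readout: percent growth (0 = no net growth; negative = cell death). Active: <10.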 Calls of active or inactive are those of the source.

The subject of the first assay is U251 CNS. Put plainly: NCI-60 one-dose screen, 48 h (100 = growth as untreated, 0 = no growth, -100 = all killed). The conditions noted are these: 10 µM unless noted.
In the case of `COC(=O)C(Cc1ccccc1)NC(=O)NC(=O)NC(=O)CI` (stereo not given), the growth was 101% (inactive).
With `O=C1CCC(C(=O)NCCNCCNC(=O)C2CCC(=O)N2)N1` (stereo not given), the growth is 97.7% (inactive).
With `C(=N/Nc1ncnc2nc[nH]c12)/c1ccccn1`, the growth is 32.6% (inactive).
With `CCCCCCCCCCCCCCCCCCOc1ccc(CC(=O)OCC[N+](C)(C)C)cc1`, the growth was 92.2% (inactive).
Still for that read-out and setting: to `COc1ccc([C@H]2c3cc(OC)c(OC)cc3C=C(C=O)C2CO)cc1OC` (stereo not given in full) belongs 36.2% (inactive); to `Cc1nn(-c2ccccc2)c(-n2ccnc2)c1/C=N/Nc1nc(-c2ccc(Cl)c(Cl)c2)cs1`, 53.1% (inactive); to `Cc1ccc2c(n1)C(=O)C(Cl)=C(Nc1ccccc1C(C)C)C2=O`, 80.4% (inactive).
For `Cc1cccc2c3c(sc12)C(c1ccc(Cl)cc1)C(C#N)=C(/N=C/c1ccc(Cl)cc1)O3` (stereo not given), the growth is 24.4% (inactive).
Regarding `Cc1ccc2c(-c3cc(-c4ccccc4)nc(N)c3C#N)cc(=O)oc2c1`, the growth is 100% (inactive).
On the same count and under the same terms, to `Cc1ncc(C(=O)Nc2ccc(CN3CCN(C)CC3)c(C(F)(F)F)c2)cc1C#Cc1ccc(N)nc1` belongs 17.6% (inactive); to `COc1ccc(CN2c3ccccc3Sc3ccccc32)c(F)c1`, 30% (inactive).
For the molecule `COc1ccc(-c2ncnc3c2ncn3CC#CCCl)cc1`, the growth is 29.4% (inactive).
For the molecule `COc1ccc(C(=O)C[C@]2(O)C(=O)Nc3c(Cl)ccc(Cl)c32)cc1`, the growth was 33.9% (inactive).
Turning to `c1ccc2c(-c3nc(-c4c[nH]c5ccncc45)cs3)c[nH]c2c1`, the growth is -14.9% (active).
Regarding `C=CCNc1ccc2c3c(cccc13)C(=O)N(N1C(=O)c3cccc4cccc(c34)C1=O)C2=O`, the growth was 95.4% (inactive).
Consider `N#Cc1c(-c2ccccc2)nc(SCC(=O)Nc2nc(-c3ccc(Cl)cc3)cs2)[nH]c1=O`, for which the growth was 95.3% (inactive).
On to `COc1cc(C(=O)/C=C/c2c(Cl)nc3sccn23)cc(OC)c1OC`, for which the growth is 77.4% (inactive).
In the case of `COc1ccc(-c2cc(-c3ccc(Cl)cc3)c(C#N)c(=O)n2CCCCCC(=O)Nc2ccccc2N)cc1`, the growth was 48.8% (inactive).
For `COc1cccc(/C=C2\C=C(c3ccccc3)N(Cc3ccccc3)C2=O)c1`, the growth was 56.4% (inactive).
As for `CCOC(=O)c1cn2ncnc(Oc3ccc(NC(=O)NCCN(C)C)c(Cl)c3)c2c1C`, the growth was 70% (inactive).
Take `COc1ccc(N2C(=O)C(Oc3ccccc3)C2c2ccc(C)cc2)cc1` (stereo not given): the growth is 90.1% (inactive).
Take `O=[N+]([O-])c1ccc(Cl)c(-c2cc(CCCCO)on2)c1`: the growth was 101% (inactive).
With `COc1cccc2nc3n(c12)C(c1c(F)cccc1F)SC3` (stereo not given), the growth is 92.5% (inactive).
As to `Cc1ccc(S(=O)(=O)N/N=C/C2(c3ccccc3)CC2)cc1`, the growth is 103% (inactive).

The subject of the next assay is PC-3 prostate. Described as above. The conditions noted are these: 10 µM unless noted.
As to `CC(=O)OC[C@H]1OC(Sc2sc(C(=O)c3ccc(C)cc3)c(N)c2-c2nc3ccccc3s2)[C@H](OC(C)=O)[C@@H](OC(C)=O)[C@@H]1OC(C)=O` (stereo not given in full), the growth is 63.2% (inactive).
For `COC1=C(C)C(=O)c2c(c(CCCl)c3n2CCC3O)C1=O` (stereo not given), the growth is -2.49% (active).
For the molecule `Oc1ccc(C#CCOc2ccccc2)cc1CNCCN(Cc1ccccn1)Cc1ccccn1`, the growth is 27.7% (inactive).
In the case of `CCc1nnc(NC(=O)c2nnn(-c3ccccc3)c2-c2ccco2)s1`, the growth is 64.7% (inactive).
For `CNc1nc2c(s1)C(c1cccc(F)c1)CC(=O)N2` (stereo not given), the growth is 98.5% (inactive).
Consider `CC(=O)O.CN1[CH-]N(Cc2ccc(C#N)cc2)c2ccccc21.[Ag+]`, for which the growth is 91.1% (inactive).
As to `O=C(Nc1ccc(F)cc1F)c1cc(F)ccc1O`, the growth is 13.5% (inactive).
Take `CCc1ccc(Oc2c(-c3ccc(OCc4ccc(Cl)cc4)cc3O)nn(C)c2C(F)(F)F)cc1`: the growth is -6.54% (active).
The same measure, in the same setting: the same measure for `CCC(=O)Nc1ccc(-c2nc(-c3cccc(OC)c3)c(-c3ccnc(Br)c3)[nH]2)cc1`: 39.4% (inactive).
As for `CC/C=C\C[C@@H](O)C/C=C1/C(=O)C=C[C@H]1C/C=C\CCCC(=O)OC`, the growth is -21.1% (active).
On the same count and under the same terms, to `CC(=O)CC(c1ccccc1)c1c(C)[nH]c2ccccc12` (stereo not given) belongs 87.9% (inactive); to `Cc1nc2cnc(N)c(C#Cc3cncc(C(=O)Nc4ccc(CN5CCN(C)CC5)c(C(F)(F)F)c4)c3)c2nc1C`, 29% (inactive).
Same read-out and setting: the same measure for `COc1ccc(-c2nc(NCCO)[nH]c(=O)c2C#N)cc1`: 91.4% (inactive); for `COc1ccn2c(C(C)=O)cc(C(=O)c3ccc4c(c3)Sc3ccccc3N4)c2c1`: 23.8% (inactive); for `COC(=O)C(Cc1ccccc1)NC(=O)NC(=O)NC(=O)CI` (stereo not given): 87.6% (inactive).
For `O=C1CCC(C(=O)NCCNCCNC(=O)C2CCC(=O)N2)N1` (stereo not given), the growth was 78.5% (inactive).
With `C(=N/Nc1ncnc2nc[nH]c12)/c1ccccn1`, the growth is 31% (inactive).
Take `CCCCCCCCCCCCCCCCCCOc1ccc(CC(=O)OCC[N+](C)(C)C)cc1`: the growth was 96.9% (inactive).
In the case of `Cc1nn(-c2ccccc2)c(-n2ccnc2)c1/C=N/Nc1nc(-c2ccc(Cl)c(Cl)c2)cs1`, the growth is 28.8% (inactive).
On to `Cc1ccc2c(n1)C(=O)C(Cl)=C(Nc1ccccc1C(C)C)C2=O`, for which the growth was 53.9% (inactive).
For `Cc1cccc2c3c(sc12)C(c1ccc(Cl)cc1)C(C#N)=C(/N=C/c1ccc(Cl)cc1)O3` (stereo not given), the growth is 11% (inactive).
Same read-out and setting: the same measure for `Cc1ncc(C(=O)Nc2ccc(CN3CCN(C)CC3)c(C(F)(F)F)c2)cc1C#Cc1ccc(N)nc1`: 10.9% (inactive).
The same measure, in the same setting: to `COc1ccc(CN2c3ccccc3Sc3ccccc32)c(F)c1` belongs 30.3% (inactive).
Same read-out and setting: to `COc1ccc(-c2ncnc3c2ncn3CC#CCCl)cc1` belongs 57.1% (inactive); to `COc1ccc(C(=O)C[C@]2(O)C(=O)Nc3c(Cl)ccc(Cl)c32)cc1`, 34.3% (inactive); to `c1ccc2c(-c3nc(-c4c[nH]c5ccncc45)cs3)c[nH]c2c1`, 46.7% (inactive).
Turning to `C=CCNc1ccc2c3c(cccc13)C(=O)N(N1C(=O)c3cccc4cccc(c34)C1=O)C2=O`, the growth is 106% (inactive).
In the case of `N#Cc1c(-c2ccccc2)nc(SCC(=O)Nc2nc(-c3ccc(Cl)cc3)cs2)[nH]c1=O`, the growth is 91.6% (inactive).
The same measure, in the same setting: the same measure for `COc1cc(C(=O)/C=C/c2c(Cl)nc3sccn23)cc(OC)c1OC`: 70.5% (inactive).
`COc1ccc(-c2cc(-c3ccc(Cl)cc3)c(C#N)c(=O)n2CCCCCC(=O)Nc2ccccc2N)cc1`: the growth was 39.5% (inactive).
Same read-out and setting: the same measure for `COc1cccc(/C=C2\C=C(c3ccccc3)N(Cc3ccccc3)C2=O)c1`: 33.9% (inactive); for `CCOC(=O)c1cn2ncnc(Oc3ccc(NC(=O)NCCN(C)C)c(Cl)c3)c2c1C`: 68.6% (inactive); for `COc1ccc(N2C(=O)C(Oc3ccccc3)C2c2ccc(C)cc2)cc1` (stereo not given): 97.6% (inactive).
On the same count and under the same terms, to `O=[N+]([O-])c1ccc(Cl)c(-c2cc(CCCCO)on2)c1` belongs 104% (inactive); to `COc1cccc2nc3n(c12)C(c1c(F)cccc1F)SC3` (stereo not given), 80.6% (inactive).
As for `Cc1ccc(S(=O)(=O)N/N=C/C2(c3ccccc3)CC2)cc1`, the growth was 93.7% (inactive).
